Some test systems named below: SK-MEL-2 melanoma; EKVX NSCLC; SN12C renal; UO-31 renal; TK-10 renal; ACHN renal; CAKI-1 renal; A498 renal; CCRF-CEM leukemia; MOLT-4 leukemia.
Experiment in all cases: NCI-60 one-dose screen, 48 h (100 = growth as untreated, 0 = no growth, -100 = all killed)
Common to all, as to conditions: 10 µM unless noted

The panel holds about 83,000 compounds, 20% with a hit somewhere; the sample as a whole holds those more often.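 Interpretation: 100, growth as untreated; towards 0, rising growth inhibition; 0, no net growth; 0 to -100, cell death. Compounds scoring below 10 were considered active.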 Values without a mark were called inactive. Calls of active or inactive are those of the source.

Turning to `O=C(N/N=C/c1ccc([N+](=O)[O-])o1)c1ccc(O)cc1`, the growth in the assay on SK-MEL-2 melanoma is 24.1%; with EKVX NSCLC, 71.2%; in the assay with SN12C renal it was 29.4%; in the assay with UO-31 renal it was 84.7%; in the assay with TK-10 renal it was 125%; in the assay on ACHN renal, 66.5%. Besides, the growth was 88.3% in the assay on CAKI-1 renal, 112% with A498 renal, 34.6% with CCRF-CEM leukemia and 48.4% with MOLT-4 leukemia.

Regarding `C=C(COC(C)=O)[C@H]1CC/C(C)=C/CC/C(C)=C/CC[C@@]2(C)O[C@H]2C1`, the growth in the assay with SK-MEL-2 melanoma was 101%; in the assay with EKVX NSCLC, 106%; in the assay with SN12C renal it was 106%; in the assay with UO-31 renal, 99.9%; in the assay on TK-10 renal, 108%; in the assay on ACHN renal it was 99.8%. In addition, the growth in the assay with CAKI-1 renal is 126%; in the assay with A498 renal, 119%; in the assay with CCRF-CEM leukemia, 328%; in the assay with MOLT-4 leukemia, 110%.

`Cc1ccccc1C1CC(=O)c2ccccc2C1C` (stereo not given): the growth in the assay with SK-MEL-2 melanoma is 120%; in the assay on EKVX NSCLC, 101%; with SN12C renal, 99.1%; in the assay with UO-31 renal, 82.1%; in the assay on TK-10 renal it was 105%; with ACHN renal it was 108%. Besides, the growth in the assay with CAKI-1 renal is 106%; in the assay with A498 renal, 88.5%; with CCRF-CEM leukemia, 95.2%; in the assay with MOLT-4 leukemia, 93.5%.

Take `COc1ccc(C(=O)O)cc1.[Ag]`: the growth with SK-MEL-2 melanoma was 94.6%; in the assay on EKVX NSCLC, 108%; in the assay on SN12C renal, 103%; in the assay with UO-31 renal it was 91.2%; in the assay with TK-10 renal it was 106%; with ACHN renal, 103%. For the same compound, the growth is 87.2% in the assay on CAKI-1 renal, 96.5% in the assay on A498 renal, 25.4% in the assay on CCRF-CEM leukemia and -52.5% (active) in the assay with MOLT-4 leukemia.

On to `O=c1c2cc(Cl)ccc2oc2ccc(OCCCCCN3CCCCCC3)cc12`, for which the growth in the assay with SK-MEL-2 melanoma is 96.5%; with EKVX NSCLC, 89.6%; in the assay on SN12C renal it was 80.9%; in the assay on UO-31 renal it was 78.6%; in the assay with TK-10 renal, 89.2%; with ACHN renal, 110%. The growth with CAKI-1 renal was 94.6%; with A498 renal, 68.9%; in the assay with CCRF-CEM leukemia, 60.5%; in the assay with MOLT-4 leukemia, 48.5%.

`Nc1nc(N)c2cc(NCc3ccc(Cl)c(Cl)c3)ccc2n1`: the growth is -79.2% (active) in the assay with SK-MEL-2 melanoma; -78.8% (active) in the assay with EKVX NSCLC; -79.5% (active) in the assay with SN12C renal; -75.4% (active) in the assay with UO-31 renal; -93.8% (active) in the assay with TK-10 renal; -94.8% (active) in the assay on ACHN renal. Further, the growth with CAKI-1 renal was -68.4% (active); in the assay with A498 renal, 34.2%; in the assay on CCRF-CEM leukemia, -49.2% (active); in the assay with MOLT-4 leukemia, -55.6% (active).

For the compound `CCc1onc(-c2ccc(OC)cc2)c1-c1ccccc1OCCN(CC)CC`, the growth was 94.9% in the assay with SK-MEL-2 melanoma; 85.2% with EKVX NSCLC; 91.4% in the assay with SN12C renal; 56.8% in the assay with UO-31 renal; 92.2% in the assay on TK-10 renal; 92.9% in the assay with ACHN renal. Moreover, the growth with CAKI-1 renal is 82.4%; in the assay on A498 renal, 63.3%; with CCRF-CEM leukemia, 75.6%; in the assay on MOLT-4 leukemia, 87.2%.

For the compound `O=C(CCl)Nc1cc(O)c2c(c1)C(=O)c1cccc(O)c1C2=O`, the growth with SK-MEL-2 melanoma was -49.4% (active); in the assay on EKVX NSCLC, 5% (active); with SN12C renal it was -43.1% (active); in the assay with UO-31 renal, -87% (active); with TK-10 renal, -87.3% (active); in the assay on ACHN renal, -91.2% (active). In addition, the growth with CAKI-1 renal is -94% (active); with A498 renal, -0.734% (active); in the assay with CCRF-CEM leukemia it was -45% (active); in the assay on MOLT-4 leukemia, -56.3% (active).

Regarding `Oc1c(C(Nc2cccc3ccccc23)c2ccccc2)ccc2cccnc12` (stereo not given), the growth in the assay with SK-MEL-2 melanoma is 0.608% (active); in the assay on EKVX NSCLC, 31%; with SN12C renal, 38.9%; in the assay on UO-31 renal, 20.4%; with TK-10 renal, 46%; in the assay with ACHN renal, 22.1%. Besides, the growth in the assay on CAKI-1 renal is 12.7%; with A498 renal, 36.7%; in the assay with CCRF-CEM leukemia, 13.2%; with MOLT-4 leukemia it was -11.9% (active).

Turning to `Brc1ccsc1Br`, the growth with SK-MEL-2 melanoma is 101%; in the assay on EKVX NSCLC, 114%; with SN12C renal, 113%; in the assay on UO-31 renal, 91.3%; with TK-10 renal, 109%; in the assay with ACHN renal it was 112%. In addition, the growth is 99.6% with CAKI-1 renal, 141% with A498 renal, 102% in the assay with CCRF-CEM leukemia and 108% in the assay with MOLT-4 leukemia.

With `Fc1ccc(-c2cnc3nonc3n2)c(F)c1`, the growth with SK-MEL-2 melanoma is 108%; in the assay with EKVX NSCLC it was 108%; in the assay on SN12C renal it was 107%; in the assay on UO-31 renal, 89.1%; with TK-10 renal, 121%; with ACHN renal it was 95.2%. Besides, the growth in the assay on CAKI-1 renal is 96.3%; in the assay with A498 renal, 80.9%; with CCRF-CEM leukemia it was 46.1%; in the assay with MOLT-4 leukemia it was 77.6%.

Regarding `O=C(Nc1ccc(Br)cc1)Nc1cccc(Br)c1`, the growth in the assay with SK-MEL-2 melanoma was 26%; in the assay with EKVX NSCLC, 41%; with SN12C renal, 32.5%; with UO-31 renal it was 34.9%; with TK-10 renal, 29.2%; in the assay with ACHN renal, 14.9%. The growth was 50.3% with CAKI-1 renal, 21.4% in the assay on A498 renal, 15.6% in the assay on CCRF-CEM leukemia and 1.92% (active) with MOLT-4 leukemia.

`CC(C)CCSc1nc(Nc2ccccc2)c(C#N)c(-c2ccc(F)cc2)n1`: the growth in the assay with SK-MEL-2 melanoma was 90.6%; in the assay on EKVX NSCLC it was 65.1%; with SN12C renal, 38.9%; with UO-31 renal, 30%; in the assay with TK-10 renal, 20.6%; in the assay with ACHN renal it was 13.4%. Also, the growth in the assay on CAKI-1 renal is 55.5%; with A498 renal it was 40%; with CCRF-CEM leukemia, 49.3%; with MOLT-4 leukemia, 51.5%.
